These results are taken from the supplement of paper PMC6555819.

One experiment relates to PPARg:RXRa DBDmut IVT, anti-RXR (DBD mutation: RXRa K156A/R161A, NR concentration 270 nM, RXRa partner concentration 90 nM). Nature of the experiment: PBM binding z-score (relative to random genomic background probes); higher = stronger binding; sequences stand for … in GC…GCGATTGACAGCGTAGAATGAAGG
The method, boiled down:
(§1)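 Ligand-free nuclear receptor dimers were bound for 1 h to custom Agilent 4×180K protein-binding microarrays. Detection used antibodies against each partner (one per run). Binding z-scores rest on regression-normalized fluorescence, with random background probes as the reference.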
ACTATTAGTTGAGAAGAGGGCAACCGATAGGTTG came in with a PBM binding z-score of 0.072.

In the case of CGAACTAGGTCTGAACAGGACAGTGAAGGATGAT, the PBM binding z-score turned out to be 1.88.

CCGAGTAGGTTATGGGGCATTCCGGCAACGGTGA yielded a PBM binding z-score of 3.2.

GCTCGGATGACAAGGTCAGAGCTTTGTCCGTAGA showed a PBM binding z-score of 0.0806.

With CGAACTAGGTCAAAGGTCAAAGTCGAGCCAACCA, the PBM binding z-score is 8.51.

On to GCGACTGGTGCATCAGCAGGTTACCATAACTTAA, for which the PBM binding z-score was -0.556.

In the case of TCTAGTTGGTCACGGAGGTCACACACGACGGGTA, the PBM binding z-score turned out to be 2.46.

GTTGCTAGGTCAGGTTGGTCAGCTAACGGGTACG gave a PBM binding z-score of 2.88.

Sequence TCGTGTAGATCAGCAGGTTAAGAAAGCTGGCCAA had a PBM binding z-score of 1.06.

For the sequence GCTGGCAGGCCATTTGGGTCACTCAATGACGGGC, the PBM binding z-score was determined as 0.621.

With TGAATCAGGTTATAAGATCAGGGAACGTTGCAAA, the PBM binding z-score worked out at 0.57.

For the sequence AGCATGAGGTTATACGTAGATCAGGGAAGAAAGT, the PBM binding z-score was found to be 0.656.

CCTAGCAGGCCAATTTGGGTCACTCAAGGCTTGA came in with a PBM binding z-score of 2.7.

In turn, GATACAGGGTCAAGACCAGAGTACGCGTATTGAT gave a PBM binding z-score of 1.96.

For the sequence TCTCGGAGGACACGAAGGACAGAGCTTTCCAGAG, the PBM binding z-score stood at 1.14.

For the sequence CCGACTGGGCCACGAAAGGTCATTGATTCAGTGA, the PBM binding z-score was 4.66.

ATCGAAAGGTCGAAGGTTAGTATACCCACCCGAA came in with a PBM binding z-score of 0.165.

For the sequence TGAATGACGTTATAAGATCAGGGAACGTTGCAAA, the PBM binding z-score is -1.22.

Sequence AGAATGAGGCTACCAAAGATCAGGGAAACGCTTG gave a PBM binding z-score of 1.61.

CAAACTAGGTCAAGGTCATAGTCGGTTTGTGCCA yielded a PBM binding z-score of 8.52.

TCACGGAGGACACGAAAGGTCAGAGCTCGACATC: the PBM binding z-score was determined as 1.84.

As to ACTAGCAGGCCAGGTTTGGGTCACTCAAACAAAG, the PBM binding z-score was -0.173.

In the case of TAGCCTAGGTCATGGGCCAGTAGACCACGCGAAC, the PBM binding z-score amounted to 1.37.

Turning to CCCTACGGGTCACTGACAGGTTATAGCATTTGGA, the PBM binding z-score is 0.759.

In turn, GATACAGGGTCAACGCCAGAGTACGCGTATTGAT gave a PBM binding z-score of 3.53.

In turn, ACAGACAGGTGACGAAGGTAACTCAGGCTATCAT gave a PBM binding z-score of 0.762.

Sequence TCAGACAGGTGGAGGTAACTCAGGTACGCAGTCG came in with a PBM binding z-score of 1.72.

TCTATTAGTTGATTAGGGCAGCCGAAACAGCGGA showed a PBM binding z-score of 1.91.

Sequence GCTAGCAGGCCATTTGGGACACTCAATGACGGGC yielded a PBM binding z-score of 0.822.

On to TAGCCTAGGTCATGCAGGCCAGTATAGTGTCGGC, for which the PBM binding z-score was 1.84.

Take TCTTGTAGATCAAGCAGGTTAATAAAGCCTGAGT: the PBM binding z-score stood at 1.48.

In turn, CTCCAAAGGTCGTGCTCAGGTGAGTATACCAAAC registered a PBM binding z-score of 0.883.

For GCTGCTAGGTCCACTGATGGTCAGCTAAAGCTCG, the PBM binding z-score came out at 0.0704.

Turning to ATATGTAGCTTATCGGGTCATTCAGTTTGCGCAT, the PBM binding z-score was found to be 1.01.

For CCTCGGAGGACAGTAGGTCAGAGCTGTCCGCTTT, the PBM binding z-score worked out at 2.48.

For the sequence AGAATGAGGTTATAAAGATCAGGGAATTGCGGTC, the PBM binding z-score stood at 2.13.

As for GCTTGTAGATTAAGGTTAAGAAAGACTAAGCTAA, the PBM binding z-score was -0.0536.

In the case of CGTCAAAGTTCAATGTAACGTAACAGAAAGCAGC, the PBM binding z-score came out at 0.367.

TCTATTAGTTGATAAGGGCAACCGAAACAGCGGA gave a PBM binding z-score of 1.65.

In the case of GCTAGTTGGTCAGTAAAAGGTCACAGACCGGTCG, the PBM binding z-score was 1.25.

The subject of another experiment is PPARg:RXRa IVT, anti-PPARg (NR concentration 270 nM, RXRa partner concentration 90 nM). The description is as above. The essentials:
as §1
ACTATTAGTTGAGAAGAGGGCAACCGATAGGTTG came in with a PBM binding z-score of 0.463.

On to CGAACTAGGTCTGAACAGGACAGTGAAGGATGAT, for which the PBM binding z-score amounted to 0.996.

In turn, CCGAGTAGGTTATGGGGCATTCCGGCAACGGTGA showed a PBM binding z-score of 3.14.

GCTCGGATGACAAGGTCAGAGCTTTGTCCGTAGA displayed a PBM binding z-score of 0.0489.

In turn, CGAACTAGGTCAAAGGTCAAAGTCGAGCCAACCA returned a PBM binding z-score of 9.23.

For the sequence GCGACTGGTGCATCAGCAGGTTACCATAACTTAA, the PBM binding z-score was -0.572.

For TCTAGTTGGTCACGGAGGTCACACACGACGGGTA, the PBM binding z-score was 4.2.

Consider GTTGCTAGGTCAGGTTGGTCAGCTAACGGGTACG, for which the PBM binding z-score is 3.16.

Regarding TCGTGTAGATCAGCAGGTTAAGAAAGCTGGCCAA, the PBM binding z-score is -0.357.

Sequence GCTGGCAGGCCATTTGGGTCACTCAATGACGGGC registered a PBM binding z-score of 1.63.

TGAATCAGGTTATAAGATCAGGGAACGTTGCAAA showed a PBM binding z-score of 1.03.

For the sequence AGCATGAGGTTATACGTAGATCAGGGAAGAAAGT, the PBM binding z-score was 0.149.

As to CCTAGCAGGCCAATTTGGGTCACTCAAGGCTTGA, the PBM binding z-score turned out to be 2.91.

Sequence GATACAGGGTCAAGACCAGAGTACGCGTATTGAT had a PBM binding z-score of 3.52.

With TCTCGGAGGACACGAAGGACAGAGCTTTCCAGAG, the PBM binding z-score came to 0.0636.

For the sequence CCGACTGGGCCACGAAAGGTCATTGATTCAGTGA, the PBM binding z-score is 4.28.

On to ATCGAAAGGTCGAAGGTTAGTATACCCACCCGAA, for which the PBM binding z-score came to 2.11.

Regarding TGAATGACGTTATAAGATCAGGGAACGTTGCAAA, the PBM binding z-score was -0.257.

On to AGAATGAGGCTACCAAAGATCAGGGAAACGCTTG, for which the PBM binding z-score worked out at 0.854.

CAAACTAGGTCAAGGTCATAGTCGGTTTGTGCCA: the PBM binding z-score stood at 8.68.

For TCACGGAGGACACGAAAGGTCAGAGCTCGACATC, the PBM binding z-score was 1.63.

The sequence ACTAGCAGGCCAGGTTTGGGTCACTCAAACAAAG came in with a PBM binding z-score of 0.446.

In the case of TAGCCTAGGTCATGGGCCAGTAGACCACGCGAAC, the PBM binding z-score amounted to 3.63.

In the case of CCCTACGGGTCACTGACAGGTTATAGCATTTGGA, the PBM binding z-score is 2.29.

In turn, GATACAGGGTCAACGCCAGAGTACGCGTATTGAT had a PBM binding z-score of 4.25.

Sequence ACAGACAGGTGACGAAGGTAACTCAGGCTATCAT gave a PBM binding z-score of 1.19.

Regarding TCAGACAGGTGGAGGTAACTCAGGTACGCAGTCG, the PBM binding z-score is -0.0459.

TCTATTAGTTGATTAGGGCAGCCGAAACAGCGGA showed a PBM binding z-score of 1.17.

GCTAGCAGGCCATTTGGGACACTCAATGACGGGC had a PBM binding z-score of 0.411.

In the case of TAGCCTAGGTCATGCAGGCCAGTATAGTGTCGGC, the PBM binding z-score came out at 2.9.

With TCTTGTAGATCAAGCAGGTTAATAAAGCCTGAGT, the PBM binding z-score was found to be 0.498.

As for CTCCAAAGGTCGTGCTCAGGTGAGTATACCAAAC, the PBM binding z-score came out at 1.49.

As for GCTGCTAGGTCCACTGATGGTCAGCTAAAGCTCG, the PBM binding z-score is -0.423.

ATATGTAGCTTATCGGGTCATTCAGTTTGCGCAT came in with a PBM binding z-score of 1.81.

In turn, CCTCGGAGGACAGTAGGTCAGAGCTGTCCGCTTT displayed a PBM binding z-score of 3.2.

In turn, AGAATGAGGTTATAAAGATCAGGGAATTGCGGTC returned a PBM binding z-score of 2.04.

For GCTTGTAGATTAAGGTTAAGAAAGACTAAGCTAA, the PBM binding z-score worked out at 0.119.

On to CGTCAAAGTTCAATGTAACGTAACAGAAAGCAGC, for which the PBM binding z-score turned out to be 1.51.

TCTATTAGTTGATAAGGGCAACCGAAACAGCGGA: the PBM binding z-score stood at 0.714.

Regarding GCTAGTTGGTCAGTAAAAGGTCACAGACCGGTCG, the PBM binding z-score was 3.03.
